# The list is not random: actives were taken first. Their share in the collection is about 3.5%.
# TEAD-YAP inh – TEAD-YAP interaction inhibition; HEK-TIYL cells, TEAD-Gal4/YAP UAS-luciferase luminescence; inhibition, % at 9.12 µM; 640,000 tested, 1.4% active; AID 1259422; in the data active = inhibition above about 32%;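 note: 0% = median of test compound wells and 100% = reference inhibitor wells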
# GPR151 ag – activates the human receptor GPR151; 650,000 tested, 1% active; Q8TDV0; AID 1508602; PathHunter beta-arrestin GPR151 cells, luminescence; activation, % at 11.2 µM; in the data active = activation above about 4.9%;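 note: 0% = median of compound wells and 100% = cells with positive control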
# MITF inh – human MITF inhibition, primary screen; O75030; AlphaScreen MITF homodimerization, bead proximity signal; inhibition, % at 2.6 µM; 650,000 tested, 0.91% active; AID 1259374; in the data active = inhibition above about 50%;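 note: 0% = vehicle wells with protein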
# FBW7 act – human FBW7 E3 ligase activation, primary screen; Q969H0; AlphaScreen FBW7–phospho-cyclin E peptide binding, activator screen; normalized activity (activation), % at 26.1 µM; 650,000 tested, 0.13% active; AID 1259310; in the data active = normalized activity above about 1.9%;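 note: purified mutant Fbw7 with reduced substrate affinity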
# GPR151 conf act – confirmation of human GPR151 activators. shares compounds with GPR151 ag. GPR151 PathHunter beta-arrestin cells, luminescence, 90 min; % of EA-reagent control over plate median. activation, % at 11.2 µM. 6,700 tested, under 10 active. AID 1508609;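 active = mean percent activation across replicates above the confirmation screen cutoff of 4.91%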
# GPR119 counter – GPR119 activation, counter-screen for GPR151 activators; shares compounds with GPR151 ag; GPR119 PathHunter beta-arrestin cells, luminescence, 90 min; 0 = compound-well median, 100 = enzyme-acceptor control; activation, % at 11.2 µM; 6,700 tested, 0.3% active; AID 1508611;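 active = mean percent activation in the counterscreen above 29.09%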;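 note: counterscreen on off-target GPR119 to flag nonselective hits from the GPR151 activator screen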
# Target sequence (Q8TDV5 whole entry, looked up): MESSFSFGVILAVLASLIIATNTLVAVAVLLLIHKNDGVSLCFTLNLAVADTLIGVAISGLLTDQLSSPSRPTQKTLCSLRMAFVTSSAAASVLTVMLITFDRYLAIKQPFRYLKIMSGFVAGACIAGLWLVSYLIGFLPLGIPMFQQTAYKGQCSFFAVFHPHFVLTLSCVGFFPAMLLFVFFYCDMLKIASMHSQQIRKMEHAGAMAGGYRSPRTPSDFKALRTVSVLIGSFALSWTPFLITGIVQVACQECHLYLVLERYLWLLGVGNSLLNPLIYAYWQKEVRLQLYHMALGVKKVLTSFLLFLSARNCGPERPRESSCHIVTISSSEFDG
# * = called active by the depositor; . = not tested or not shown; ! = not confirmed by another sample.
SMILES,TEAD-YAP inh,GPR151 ag,MITF inh,FBW7 act,GPR151 conf act,GPR119 counter
COc1ccc(C(C)NC(=O)C(=O)NCc2ccco2)cc1 (configuration not stated),-5,0,-7,0,.,.
Cc1ccc(-c2csc(Nc3ccc(O)cc3)n2)cc1,-91,-1,1,0,.,.
O=C1CCC(C(=O)OCC(=O)Nc2cc(Cl)cc(Cl)c2)=NN1,-2,1,1,0,.,.
OCCCNc1ncc(-c2ccc(Cl)cc2)cn1,-5,5.8*,0,0,-1,-1
COc1ccccc1/C=C/CN1CCNC(=O)C1CC(=O)NC1CCOCC1 (configuration not stated),7,4.9*,-6,0,-1,-11
Cc1ccc(CN2C(=O)C3CCCN3c3ccc(C#N)cc32)cc1 (configuration not stated),-4,5.6*,-3,0,1,7
COC(=O)C1=CN(Cc2ccc(F)cc2)C=C(C(=O)OC)C1c1cccc(O)c1,2,5.2*,3,0,0,10
CC(C)c1ccc(C(=O)Nc2ccc(N(C)C)cc2)cc1,7,19*,7,0,-1,-11
CCc1ccc(NC(=O)c2ccc(F)c(S(=O)(=O)NCc3ccc(C)cc3)c2)cc1,-4,2,-6,0,.,.
COc1ccc(/C(N)=N/OC(=O)c2ccc(C(C)(C)C)cc2)cc1,8,-1,11,0,.,.
O=C(Nc1ccc(N2CCC(NCCN3CCNC3=O)CC2)cc1)C1CCCC1,-13,6.3*,1,0,0,0
Cn1c(=O)c(=O)n(C)c2cc(S(=O)(=O)CCC(=O)NCc3ccccc3)ccc21,-10,6.1*,-18,1,0,-4
N#CCSc1nnc2sc3ccccc3n12,-9,5.2*,-5,0,0,-2
COc1cc(Nc2nc(NCCCN3CCCC3=O)c3ncn(C(C)C)c3n2)cc(OC)c1OC,7,13*,-3,0,1,0
Cc1nc(-c2c(C(F)(F)F)oc3c(CN(C)C)c(O)ccc3c2=O)cs1,10,5.1*,-2,0,0,-5
CCOc1cc(C)c(S(=O)(=O)N2CC(C)OC(C)C2)cc1C (configuration not stated),-3,1,13,0,.,.
COc1ccccc1-c1cnc2ccc(NCc3ccc(S(N)(=O)=O)cc3)nn12,3,9.4*,-11,0,0,9
CC(=O)Nc1ccccc1NC(=O)C/C(C)=N/NC(=O)c1ccncc1,-5,1,6,0,.,.
O=C(NCCN1CCOCC1)c1ccc2c(c1)ncn2-c1ccc(F)cc1F,-1,5.4*,17,0,-1,-11
O=C(N/N=C/c1cccc(O)c1)c1ccc(Br)o1,-25,8.3*,-1,0,-4,-31
Oc1ccc(CCNc2nc(Nc3ccc(-n4ccnc4)cc3)nc3c2ncn3-c2ccccc2)cc1,16,0,3,0,.,.
Cc1[nH]c2ccccc2c1/C=N/NS(=O)(=O)c1ccc(Br)cc1,-1,-2,10,0,.,.
CC(C)[C@H](NC(=O)c1ccco1)C(=O)OCC(=O)Nc1cc(C(F)(F)F)ccc1Cl,5,1,-1,0,.,.
O=C1CCCN1CCCNc1ccnc(NCCCN2CCCC2=O)n1,-6,2,7,0,.,.
CCN(CC)C(=O)c1c[nH]c2ccc(S(=O)(=O)N3CCC(C)CC3)cc2c1=O,4,0,-1,0,.,.
SMILES,TEAD-YAP inh,GPR151 ag,MITF inh,FBW7 act,GPR151 conf act,GPR119 counter
c1ccc(OCCNc2ncnc3nc(Nc4cnccn4)[nH]c23)cc1,4,5.7*,4,0,-2,-2
O=C(O)CC(C(=O)O)N1Cc2ccccc2C1=O (configuration not stated),5,-2,11,0,.,.
O=c1oc2cc([N+](=O)[O-])ccc2n1CNC1CCCCC1,2,0,23,0,.,.
O=C(NCCc1ccccc1)c1ccc(OC2CCN(C(=O)c3ccsc3)CC2)cc1,1,-1,8,0,.,.
CCOc1ccccc1-n1c(=S)sc2c(=O)n(-c3ccccc3)c(SCC(=O)NCc3ccccc3)nc21,9,0,2,0,.,.
CNCCOc1ccccc1-c1ccccc1,0,0,24,0,.,.
O=C(CN1C(=O)/C(=C\c2cccc(Cl)c2)Sc2ccccc21)NCc1cccnc1,-7,0,6,0,.,.
COc1ccc(Cl)cc1NC(=O)CSc1nc(=O)n2ccccc2n1,3,5.7*,5,0,0,-15
COc1ccc(-n2c(SCC(=O)Nc3ccc(Br)cc3)nc3n[nH]c(C)c3c2=N)cc1,-5,0,1,0,.,.
O=C(NC(c1ccccc1)c1ccc2cccnc2c1O)c1ccccc1 (configuration not stated),22,1,24,-2,.,.
COc1ccc(OC)c(C(C)NC(=O)c2ccccc2Cl)c1 (configuration not stated),5,15*,11,0,1,15
CCC(CC)C(=O)Nc1ccc(S(=O)(=O)N2CCC(c3nc4ccccc4[nH]3)CC2)cc1,12,0,16,0,.,.
CS(=O)(=O)N(CC(=O)NC1CC2CCC1C2)c1ccc(Cl)c(Cl)c1 (configuration not stated),0,4,-2,0,.,.
CCOC(=O)c1sc(NC(=O)C(C)Sc2nnc(CNC(=O)c3cccc(F)c3)n2Cc2ccccc2)c(C(=O)OCC)c1C (configuration not stated),5,-1,14,0,.,.
O=C(Nc1ccccc1)C1CC12CCN(C(=O)CSc1ccccn1)CC2 (configuration not stated),-8,0,0,0,.,.
Brc1cccc(CNCc2ccncc2)c1,12,13*,4,0,1,-5
Cc1c(NC(=S)NC(=O)c2oc3ccccc3c2C)cccc1-c1nc2ccccc2s1,-9,10*,-2,0,1,18
O=C(Cc1csc(-n2cccc2)n1)N1CCN(c2ccccn2)CC1,7,5.5*,3,0,2,0
CCOC(=O)C1CCN(Cc2cc(OC)c(O)c(OC)c2)CC1,-1,0,9,0,.,.
O=C1CCCC2=C1C(c1cc(Br)ccc1O)C1=C(N2)c2ccccc2C1=O (configuration not stated),11,1,19,0,.,.
NC[C@H]1O[C@H](O[C@H]2[C@H](O)[C@@H](O[C@H]3O[C@H](CO)[C@@H](O)[C@H](N)[C@H]3O)[C@H](N)C[C@@H]2N)[C@H](N)C[C@@H]1O,7,24*!,0,0,1,0
O=C(O)c1ccccc1N=Nc1ccc(O)c2ncccc12,-9,0,34,0,.,.
COc1ccc(CCNc2nc(N3CCCC3)nc(N3CCCC3)n2)cc1OC,-18,5.1*,18,0,1,-8
CC1CCCCN1c1nnc(NC(=O)Nc2ccc(F)cc2)s1 (configuration not stated),-55,0,0,0,.,.
C=CCNC(=O)C1CCN(S(=O)(=O)c2ccc(Br)cc2)CC1,8,5.7*,-3,0,1,-4
COc1ccc(CCNC(=O)CN2N=C(c3ccc(C)cc3)CCC2=O)cc1OC,-7,6.7*,-6,0,1,-2
COCCNC(=S)NNC(=O)c1ccc(Cl)cc1Cl,-7,0,-12,0,.,.
